This is part of a sample that, as a whole, favours compounds with a hit. Of some 83,000 tested, about 20% had one in any assay.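 The endpoint reported here, percent growth, reads 100 for growth as untreated, 0 for no net growth and -100 for all cells dead.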 Activity calls are given as the source filed them. How the source made its calls: active means growth percent below 10; inactive means the rest.
Legend:
Experiment in all cases: NCI-60 one-dose screen, 48 h (100 = growth as untreated, 0 = no growth, -100 = all killed)
Conditions in all cases: 10 µM unless noted
RPMI-8226 leukemia = tested on: RPMI-8226 leukemia
OVCAR-8 ovarian = tested on: OVCAR-8 ovarian
OVCAR-5 ovarian = tested on: OVCAR-5 ovarian
OVCAR-4 ovarian = tested on: OVCAR-4 ovarian
SK-OV-3 ovarian = tested on: SK-OV-3 ovarian
IGROV1 ovarian = tested on: IGROV1 ovarian
HS 578T breast = tested on: HS 578T breast
NCI/ADR-RES ovarian = tested on: NCI/ADR-RES ovarian
T-47D breast = tested on: T-47D breast
OVCAR-3 ovarian = tested on: OVCAR-3 ovarian

Measured: growth

COC(=O)c1ccc2c(c1)nc(-c1ccc(O)c(OC)c1)n2-c1cc(C(C)(C)C)[nH]n1
inactive: RPMI-8226 leukemia 72.8% | OVCAR-8 ovarian 98.8% | OVCAR-5 ovarian 117% | OVCAR-4 ovarian 111% | SK-OV-3 ovarian 133% | IGROV1 ovarian 101% | HS 578T breast 98.2% | NCI/ADR-RES ovarian 98.4% | T-47D breast 92.3%

CN(CC(=O)Nc1nc2ccccc2[nH]1)S(=O)(=O)c1ccc(Cl)cc1
active: IGROV1 ovarian -28.9%
inactive: RPMI-8226 leukemia 57.5% | OVCAR-8 ovarian 95.2% | OVCAR-5 ovarian 96.4% | OVCAR-4 ovarian 93.6% | SK-OV-3 ovarian 96.5% | HS 578T breast 87.2% | NCI/ADR-RES ovarian 88.3% | T-47D breast 77%

Clc1cccc(Cc2cn3cc(-c4ccccc4)nc3s2)c1
inactive: RPMI-8226 leukemia 41.3% | OVCAR-8 ovarian 53.4% | OVCAR-5 ovarian 34.1% | OVCAR-4 ovarian 46.8% | SK-OV-3 ovarian 93.8% | IGROV1 ovarian 64.8% | OVCAR-3 ovarian 73.6% | NCI/ADR-RES ovarian 60.2% | T-47D breast 11.5%

Cn1cc(-c2csc(-c3c[nH]c4ncccc34)n2)c2cc(F)cnc21
inactive: RPMI-8226 leukemia 70.3% | OVCAR-8 ovarian 77.5% | OVCAR-5 ovarian 87.1% | OVCAR-4 ovarian 62.4% | SK-OV-3 ovarian 81.8% | IGROV1 ovarian 66.5% | OVCAR-3 ovarian 87.8% | NCI/ADR-RES ovarian 63% | T-47D breast 43.7%

Cn1cc(-c2csc(-c3cn(C)c4ncccc34)n2)c2cc(Br)cnc21
inactive: RPMI-8226 leukemia 79.3% | OVCAR-8 ovarian 94.3% | OVCAR-5 ovarian 88.1% | OVCAR-4 ovarian 92.1% | SK-OV-3 ovarian 105% | IGROV1 ovarian 110% | OVCAR-3 ovarian 119% | NCI/ADR-RES ovarian 79.2% | T-47D breast 77%

Clc1nc(Cl)c2ncn(-c3ccccc3)c2n1
active: IGROV1 ovarian -48.8%
inactive: RPMI-8226 leukemia 108% | OVCAR-8 ovarian 51.4% | OVCAR-5 ovarian 102% | OVCAR-4 ovarian 68.9% | SK-OV-3 ovarian 88.4% | OVCAR-3 ovarian 54.9% | NCI/ADR-RES ovarian 92.6% | T-47D breast 50.6%

COc1ccc(COC(C)=O)cc1
inactive: RPMI-8226 leukemia 103% | OVCAR-8 ovarian 106% | OVCAR-5 ovarian 98.1% | OVCAR-4 ovarian 120% | SK-OV-3 ovarian 113% | IGROV1 ovarian 142% | OVCAR-3 ovarian 110% | NCI/ADR-RES ovarian 116% | T-47D breast 102%

COc1cc(/C=C/C(=O)N2CCN(C(=O)/C=C/c3ccccc3)CC2)cc(OC)c1OC
inactive: RPMI-8226 leukemia 95.5% | OVCAR-8 ovarian 98.1% | OVCAR-5 ovarian 117% | OVCAR-4 ovarian 97.1% | SK-OV-3 ovarian 122% | IGROV1 ovarian 115% | HS 578T breast 113% | NCI/ADR-RES ovarian 108% | T-47D breast 110%

CCC(O)C(C)(C)C (centres undefined)
inactive: RPMI-8226 leukemia 122% | OVCAR-8 ovarian 103% | OVCAR-5 ovarian 114% | OVCAR-4 ovarian 118% | SK-OV-3 ovarian 110% | IGROV1 ovarian 112% | OVCAR-3 ovarian 123% | NCI/ADR-RES ovarian 97.7% | T-47D breast 112%

Cc1cc(NC(=O)c2ccc(N)cc2)ccc1N=Nc1ccc2c(O)c(N=Nc3ccc(Cl)c(S(=O)(=O)O)c3)c(S(=O)(=O)O)cc2c1
inactive: RPMI-8226 leukemia 65.6% | OVCAR-8 ovarian 70.2% | OVCAR-5 ovarian 92.2% | OVCAR-4 ovarian 106% | SK-OV-3 ovarian 88.6% | IGROV1 ovarian 73% | HS 578T breast 103% | NCI/ADR-RES ovarian 76.1% | T-47D breast 70.9%

CC12CCCCC1C(C(N)=O)C(=O)O2 (centres undefined)
inactive: RPMI-8226 leukemia 106% | OVCAR-8 ovarian 102% | OVCAR-5 ovarian 112% | OVCAR-4 ovarian 101% | SK-OV-3 ovarian 107% | IGROV1 ovarian 119% | HS 578T breast 110% | NCI/ADR-RES ovarian 102% | T-47D breast 114%

O=C(CCc1nnc2sc(-c3ccc(Cl)cc3Cl)nn12)c1nc2ccccc2[nH]1
active: RPMI-8226 leukemia 2% | OVCAR-8 ovarian -30.9% | OVCAR-5 ovarian -52.6% | OVCAR-4 ovarian -54% | SK-OV-3 ovarian -52.4% | IGROV1 ovarian 0.377% | OVCAR-3 ovarian -80.6% | NCI/ADR-RES ovarian -0.815% | T-47D breast -68.4%

c1cncc(CNc2ccccc2-c2nnc(Nc3ccc4c(c3)OCO4)o2)c1
inactive: RPMI-8226 leukemia 27.5% | OVCAR-8 ovarian 26.1% | OVCAR-5 ovarian 25.2% | OVCAR-4 ovarian 36.3% | IGROV1 ovarian 25.2% | HS 578T breast 35.4% | NCI/ADR-RES ovarian 19.4% | T-47D breast 43.5%
active: SK-OV-3 ovarian -3.15%

CSC1=Nc2c(c(C)c(-c3ccccc3)n2CCCN2CCCCC2)C2=NC(=O)C[C@H](C)N12
inactive: OVCAR-8 ovarian 44.6% | OVCAR-5 ovarian 83.1% | OVCAR-4 ovarian 43.6% | SK-OV-3 ovarian 26.9% | IGROV1 ovarian 22.6% | HS 578T breast 11% | NCI/ADR-RES ovarian 82.4%
active: RPMI-8226 leukemia -51.1% | T-47D breast -2.25%

COc1ccc(C2CC(c3cccc(Nc4ccnc5cc(Cl)ccc45)c3)=NN2C=O)cc1 (centres undefined)
inactive: RPMI-8226 leukemia 21.5% | OVCAR-8 ovarian 35.1% | OVCAR-5 ovarian 45.3% | OVCAR-4 ovarian 61.7% | SK-OV-3 ovarian 19% | IGROV1 ovarian 32.7% | T-47D breast 43.5%
active: HS 578T breast -3.1% | NCI/ADR-RES ovarian 8.68%

COc1ccc(-c2cncn2-c2ccc(-c3nc4cc(OC)c(OC)c(OC)c4s3)cc2)cc1N
inactive: RPMI-8226 leukemia 62.2% | OVCAR-8 ovarian 37.1% | OVCAR-5 ovarian 96.4% | OVCAR-4 ovarian 46.7% | SK-OV-3 ovarian 103% | IGROV1 ovarian 58.8% | HS 578T breast 74.7% | NCI/ADR-RES ovarian 52.4% | T-47D breast 50.5%

Cc1cc2cn3c4cccnc4[nH]c(=O)c3c2cc1C
inactive: OVCAR-5 ovarian 92.9% | OVCAR-4 ovarian 47.9% | SK-OV-3 ovarian 81% | IGROV1 ovarian 65%
active: RPMI-8226 leukemia -5.48% | OVCAR-8 ovarian -46.1% | NCI/ADR-RES ovarian 9.65% | T-47D breast -21.3%

CC(C)c1nc(N(C)S(C)(=O)=O)nc(-c2ccc(F)cc2)c1/C=C/[C@@H](O)C[C@@H](O)CC(=O)O
inactive: RPMI-8226 leukemia 113% | OVCAR-8 ovarian 90.5% | OVCAR-5 ovarian 108% | OVCAR-4 ovarian 100% | SK-OV-3 ovarian 104% | IGROV1 ovarian 105% | HS 578T breast 110% | NCI/ADR-RES ovarian 104% | T-47D breast 99.4%

COc1ccc(-c2cc(Cc3cccs3)c(=O)n(Cn3ccc4ccccc43)n2)cc1
inactive: RPMI-8226 leukemia 88% | OVCAR-8 ovarian 99.2% | OVCAR-5 ovarian 99.9% | OVCAR-4 ovarian 111% | SK-OV-3 ovarian 106% | IGROV1 ovarian 124% | HS 578T breast 112% | NCI/ADR-RES ovarian 107% | T-47D breast 109%

COc1cc(C2NC(c3ccc(Cl)cc3)C(C)C(=NC(=O)c3cnccn3)C2C)cc(OC)c1OC (centres undefined)
inactive: RPMI-8226 leukemia 79.4% | OVCAR-8 ovarian 103% | OVCAR-5 ovarian 94.5% | OVCAR-4 ovarian 93% | SK-OV-3 ovarian 108% | IGROV1 ovarian 91.6% | HS 578T breast 109% | NCI/ADR-RES ovarian 101% | T-47D breast 88%

CCCc1cc(=O)n2c(C(=O)Nc3ccccc3OC)c(C(=O)Nc3ccc(F)cc3)sc2n1
inactive: RPMI-8226 leukemia 30.5% [30 µM] | OVCAR-8 ovarian 18.5% [30 µM] | OVCAR-5 ovarian 57.8% [30 µM] | OVCAR-4 ovarian 36.2% [30 µM] | SK-OV-3 ovarian 29.9% [30 µM] | NCI/ADR-RES ovarian 24.8% [30 µM] | T-47D breast 85.4% [30 µM]
active: IGROV1 ovarian -12.6% [30 µM] | HS 578T breast 9.91% [30 µM]

Cc1ccc2c(c1)C(=O)/C(=C/c1ncc([N+](=O)[O-])n1C)O2
inactive: OVCAR-4 ovarian 21.8% | T-47D breast 90.3%
active: RPMI-8226 leukemia -12.4% | OVCAR-8 ovarian -30.8% | OVCAR-5 ovarian 8.96% | SK-OV-3 ovarian 0.948% | IGROV1 ovarian -26.5% | HS 578T breast -10.2% | NCI/ADR-RES ovarian -3.98%

COc1ccc(C2=NN(C(C)=O)C(c3cc(OC)c(OC)c(OC)c3)C2)cc1 (centres undefined)
inactive: RPMI-8226 leukemia 93.9% | OVCAR-8 ovarian 108% | OVCAR-5 ovarian 111% | OVCAR-4 ovarian 112% | SK-OV-3 ovarian 108% | IGROV1 ovarian 92.8% | HS 578T breast 244% | NCI/ADR-RES ovarian 83% | T-47D breast 92.1%

O=C1NCC(Nc2ccc(Br)cc2Cl)C(=O)N1 (centres undefined)
inactive: RPMI-8226 leukemia 110% | OVCAR-8 ovarian 130% | OVCAR-5 ovarian 100% | OVCAR-4 ovarian 111% | SK-OV-3 ovarian 105% | IGROV1 ovarian 108% | HS 578T breast 105% | NCI/ADR-RES ovarian 107% | T-47D breast 99.6%

Oc1ccccc1/C=N\Nc1ccccc1
inactive: RPMI-8226 leukemia 43.7% | OVCAR-8 ovarian 52% | OVCAR-5 ovarian 55.5% | OVCAR-4 ovarian 84% | SK-OV-3 ovarian 108% | IGROV1 ovarian 57.3% | HS 578T breast 80.8% | NCI/ADR-RES ovarian 44.1% | T-47D breast 44.5%

O=C(CCc1nnc2sc(Cc3ccccc3Cl)nn12)c1nc2ccccc2[nH]1
inactive: RPMI-8226 leukemia 94.7% | OVCAR-8 ovarian 93.7% | OVCAR-5 ovarian 105% | OVCAR-4 ovarian 94% | SK-OV-3 ovarian 99.7% | IGROV1 ovarian 90.9% | OVCAR-3 ovarian 82.5% | NCI/ADR-RES ovarian 95.9% | T-47D breast 78.5%

C/C(=N/N=C(N)N)c1ccc(N)cc1
inactive: RPMI-8226 leukemia 190% | OVCAR-8 ovarian 111% | OVCAR-5 ovarian 105% | OVCAR-4 ovarian 100% | SK-OV-3 ovarian 105% | HS 578T breast 73.3% | NCI/ADR-RES ovarian 103% | T-47D breast 94.7%
active: IGROV1 ovarian -12.3%

c1ccc2c(c1)[nH]c1c2cc[n+]2cc3c(cc12)CCCC3
inactive: RPMI-8226 leukemia 32.6% | OVCAR-8 ovarian 10.7% | OVCAR-5 ovarian 48.1% | OVCAR-4 ovarian 38.9% | SK-OV-3 ovarian 23.4% | IGROV1 ovarian 66.4% | OVCAR-3 ovarian 20.9% | NCI/ADR-RES ovarian 97.7%
active: T-47D breast -13.8%

COc1cc(/C=C/C(=O)Nc2ccc3c(c2)/C(=C\c2cccn2C)C(=O)N3)cc(OC)c1OC
active: RPMI-8226 leukemia -17.8% | HS 578T breast 4.35%
inactive: OVCAR-8 ovarian 37% | OVCAR-5 ovarian 99.5% | OVCAR-4 ovarian 50.3% | SK-OV-3 ovarian 81.5% | IGROV1 ovarian 60.4% | NCI/ADR-RES ovarian 84.2% | T-47D breast 15%

COc1cccc(C2C(C#N)=C(N)Oc3cc(OC)ccc32)c1 (centres undefined)
inactive: OVCAR-5 ovarian 34.4% | OVCAR-4 ovarian 59.3% | IGROV1 ovarian 10.9% | HS 578T breast 11.3% | T-47D breast 55.8%
active: RPMI-8226 leukemia 9.12% | OVCAR-8 ovarian 3.88% | SK-OV-3 ovarian 3.13% | NCI/ADR-RES ovarian 3.99%
